{
  "source": "paper PMC4336329",
  "about": "(PLoS ONE, 2015)",
  "note": "Hit rate of the full screen: of about 310,000 compounds, about 14,000 (4.5%) showed an effect of 50% or more. The effect is printed as a negative number. This excerpt belongs to a sample that is enriched for strong results.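 Note: peak tail current of the secondary pulse compared with the same well before compound.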",
  "data": [
    {"molecular_target": "human ether-à-go-go-related gene (hERG) potassium channel (human, UniProt Q12809)", "sequence (Q12809 whole entry, looked up)": "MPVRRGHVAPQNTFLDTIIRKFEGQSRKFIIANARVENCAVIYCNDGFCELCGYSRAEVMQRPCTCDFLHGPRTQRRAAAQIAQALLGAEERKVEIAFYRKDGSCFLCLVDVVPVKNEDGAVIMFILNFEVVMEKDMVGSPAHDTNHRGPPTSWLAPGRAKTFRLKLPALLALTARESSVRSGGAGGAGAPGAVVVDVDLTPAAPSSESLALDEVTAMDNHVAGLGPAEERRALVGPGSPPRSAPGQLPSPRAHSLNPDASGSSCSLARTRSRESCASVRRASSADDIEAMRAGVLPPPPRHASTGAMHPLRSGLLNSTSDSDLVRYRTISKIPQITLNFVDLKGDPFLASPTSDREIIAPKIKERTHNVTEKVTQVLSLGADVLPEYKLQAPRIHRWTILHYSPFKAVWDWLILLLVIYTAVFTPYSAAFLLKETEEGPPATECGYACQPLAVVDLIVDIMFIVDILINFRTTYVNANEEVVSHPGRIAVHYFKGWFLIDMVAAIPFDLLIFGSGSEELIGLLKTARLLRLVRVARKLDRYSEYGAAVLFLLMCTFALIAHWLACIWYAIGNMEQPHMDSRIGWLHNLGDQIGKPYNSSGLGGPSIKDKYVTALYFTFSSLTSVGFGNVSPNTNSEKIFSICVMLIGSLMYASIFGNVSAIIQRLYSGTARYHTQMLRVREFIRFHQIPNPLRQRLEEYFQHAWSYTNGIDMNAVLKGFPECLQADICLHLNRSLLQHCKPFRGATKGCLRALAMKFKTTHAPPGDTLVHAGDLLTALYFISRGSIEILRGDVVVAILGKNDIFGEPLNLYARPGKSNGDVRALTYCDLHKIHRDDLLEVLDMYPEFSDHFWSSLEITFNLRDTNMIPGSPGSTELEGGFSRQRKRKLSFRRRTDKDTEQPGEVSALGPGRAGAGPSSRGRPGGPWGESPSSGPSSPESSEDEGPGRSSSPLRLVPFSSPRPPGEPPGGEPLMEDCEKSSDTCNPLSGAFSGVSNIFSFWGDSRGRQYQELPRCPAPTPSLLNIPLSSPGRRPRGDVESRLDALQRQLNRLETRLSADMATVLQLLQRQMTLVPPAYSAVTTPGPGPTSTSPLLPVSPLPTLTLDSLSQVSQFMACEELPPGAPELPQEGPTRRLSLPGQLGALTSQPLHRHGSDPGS", "test": "primary screen, population patch clamp on CHO cells stably expressing hERG; higher = less effect of the substance", "units": {"hERG current change (%, negative = inhibition) at 10uM": "%"}, "values": [
      {"smiles": "CCc1cc(C(=O)N2CCCC(C(=O)c3cccc(OC(C)C)c3)C2)n(C)n1", "note": "(stereo not shown)", "hERG current change (%, negative = inhibition) at 10uM": -6.49},
      {"smiles": "O=C1c2ccccc2C(=O)C12OC2c1ccc(Cl)cc1", "note": "(stereo not shown)", "hERG current change (%, negative = inhibition) at 10uM": 6.63},
      {"smiles": "CC(C)OP(=O)(OC(C)C)/C(C=O)=N\\Nc1ccc([N+](=O)[O-])cc1", "hERG current change (%, negative = inhibition) at 10uM": -55.1},
      {"smiles": "Cc1cccc(N2CCN(C(=O)CCNS(=O)(=O)c3ccc4c(c3)CCC(=O)N4)CC2)c1C", "hERG current change (%, negative = inhibition) at 10uM": -44.6},
      {"smiles": "O=C(CN1C(=O)/C(=C\\c2ccc(C(F)(F)F)cc2)Sc2ccccc21)NCc1ccco1", "hERG current change (%, negative = inhibition) at 10uM": -5.39},
      {"smiles": "O=C(N/N=C/c1ccc(COc2ccc(Br)cc2)o1)c1ccco1", "hERG current change (%, negative = inhibition) at 10uM": 2.73},
      {"smiles": "CCCc1nc(SCC(=O)N2c3ccccc3CC2C)c2c(C)c(C)sc2n1", "note": "(stereo not shown)", "hERG current change (%, negative = inhibition) at 10uM": 14.1},
      {"smiles": "CCOC(=O)C1CCN(C2=NC(=O)/C(=C/c3ccc(OC)c(OC)c3)S2)CC1", "hERG current change (%, negative = inhibition) at 10uM": -17.8},
      {"smiles": "Br.O=C(CN1CCSC1=NCc1ccccc1)c1ccc(Cl)c(Cl)c1", "hERG current change (%, negative = inhibition) at 10uM": -17.7},
      {"smiles": "O=C(c1ccccc1OCc1ccc(Cl)cc1)N1CCN(c2ccccn2)CC1", "hERG current change (%, negative = inhibition) at 10uM": -42.4},
      {"smiles": "COc1ccc(CN(C(=O)CN2C(=O)NC3(CCC(C)CC3)C2=O)C(C)Cc2cccs2)cc1", "note": "(stereo not shown)", "hERG current change (%, negative = inhibition) at 10uM": -68.7},
      {"smiles": "Fc1ccc(CNc2nc(-c3cccnc3)nc3ccccc23)cc1", "hERG current change (%, negative = inhibition) at 10uM": -50.4},
      {"smiles": "CN1CCN(c2nc3ccccc3nc2C(C#N)C(=O)OC2CCCCC2)CC1", "note": "(stereo not shown)", "hERG current change (%, negative = inhibition) at 10uM": -79.5},
      {"smiles": "COc1ccc(-c2noc(=O)n2Cc2ccc(C#N)cc2)cc1", "hERG current change (%, negative = inhibition) at 10uM": -70.1},
      {"smiles": "Cc1cc(C(=O)COC(=O)c2ccncc2)c(C)n1Cc1ccco1", "hERG current change (%, negative = inhibition) at 10uM": 13.7},
      {"smiles": "NN/C(=C\\[N+](=O)[O-])Nc1ccc(Cl)cc1", "hERG current change (%, negative = inhibition) at 10uM": 13.6},
      {"smiles": "CC(=O)c1cc(Cl)ccc1OCc1cccc(S(=O)(=O)N2CCOCC2)c1", "hERG current change (%, negative = inhibition) at 10uM": -68.9},
      {"smiles": "CCC(C)[C@H](NC(=O)N1CC(=O)Nc2ccccc21)C(=O)N1CCC[C@@H]1C(=O)O", "note": "(stereo partly shown)", "hERG current change (%, negative = inhibition) at 10uM": 13.5},
      {"smiles": "O=C(CCN1CCCCC1)c1ccc2c(c1)OCO2", "hERG current change (%, negative = inhibition) at 10uM": -0.169},
      {"smiles": "CC(=O)N1CCN(Cc2nc3cc(NC(=O)c4ccc(Cl)cc4)ccc3n2C)CC1", "hERG current change (%, negative = inhibition) at 10uM": -65.8},
      {"smiles": "Cc1cnc2cc(Cl)c(Cl)cc2n1", "hERG current change (%, negative = inhibition) at 10uM": 18.2},
      {"smiles": "COc1cccc(Nc2cc(C)c3ccccc3n2)c1", "hERG current change (%, negative = inhibition) at 10uM": 6.21},
      {"smiles": "COc1cc(C(CCN2CCCCC2)c2c(OC)cc(OC)c3c(-c4ccccc4)cc(=O)oc23)cc(OC)c1OC", "note": "(stereo not shown)", "hERG current change (%, negative = inhibition) at 10uM": -67},
      {"smiles": "COc1ccc2nc(-c3ccccc3)[nH]c2c1", "hERG current change (%, negative = inhibition) at 10uM": -1.4},
      {"smiles": "COc1c(C)cc(C(=O)C2CCCN(Cc3cccc(O)c3)C2)cc1C", "note": "(stereo not shown)", "hERG current change (%, negative = inhibition) at 10uM": -23.9},
      {"smiles": "CSC1=NCCN1C(=O)COc1ccccc1", "hERG current change (%, negative = inhibition) at 10uM": 11.3},
      {"smiles": "COC(=O)NNC(=O)c1ccc(Cl)cc1Cl", "hERG current change (%, negative = inhibition) at 10uM": 19.8},
      {"smiles": "O=C(CSCc1ccccc1)Nc1ccc2c(c1)OCO2", "hERG current change (%, negative = inhibition) at 10uM": 7.4},
      {"smiles": "c1ccc(-c2nnc(CSc3nnc(-c4ccncc4)n3Cc3ccco3)o2)cc1", "hERG current change (%, negative = inhibition) at 10uM": -29.8},
      {"smiles": "c1cnc(SCCOc2cccc3ccccc23)nc1", "hERG current change (%, negative = inhibition) at 10uM": -8.05},
      {"smiles": "CCN1CCC(NC(=O)Nc2cc(Cl)ccc2OC)CC1", "hERG current change (%, negative = inhibition) at 10uM": -2.83},
      {"smiles": "COc1cc(/C=N/NC(=O)c2ccc(Cn3cc([N+](=O)[O-])cn3)o2)cc(Br)c1O", "hERG current change (%, negative = inhibition) at 10uM": -77.5},
      {"smiles": "CC(=O)Nc1ccc(NC(=O)CC(C)n2ccnc2)cc1", "note": "(stereo not shown)", "hERG current change (%, negative = inhibition) at 10uM": 7.66},
      {"smiles": "COC(=O)C1=NN(c2ccc(OC)cc2)C2C(=O)N(c3ccccc3OC)C(=O)C12", "note": "(stereo not shown)", "hERG current change (%, negative = inhibition) at 10uM": 10.7},
      {"smiles": "CCN(CC)CCNC(=O)c1ccccc1N", "hERG current change (%, negative = inhibition) at 10uM": -5.76},
      {"smiles": "O=C(Nc1ccccc1)N1CCCN(c2ccc(C(F)(F)F)cc2[N+](=O)[O-])CC1", "hERG current change (%, negative = inhibition) at 10uM": -39.9},
      {"smiles": "Cc1ccc(/C=C2\\SC(=S)N(CCCC(=O)Nc3nccs3)C2=O)cc1", "hERG current change (%, negative = inhibition) at 10uM": 15.7},
      {"smiles": "Cc1ccc(/C=C2\\SC(N3CCCCC3)=NC2=O)cc1", "hERG current change (%, negative = inhibition) at 10uM": 0.193},
      {"smiles": "COc1ccc(COc2ccsc2C(=O)Nc2ccc(Cl)cc2)cc1", "hERG current change (%, negative = inhibition) at 10uM": 7.17},
      {"smiles": "CC#CCCCC(=O)Nc1ccc(C(=O)O)cc1", "hERG current change (%, negative = inhibition) at 10uM": 1.36},
      {"smiles": "Cc1noc(C)c1CSc1nnc(-c2ccccc2)n1Cc1ccco1", "hERG current change (%, negative = inhibition) at 10uM": -21.9},
      {"smiles": "CCCn1c(=O)c(C(=O)NNS(=O)(=O)c2ccc(NC(=O)OC)cc2)c(O)c2ccccc21", "hERG current change (%, negative = inhibition) at 10uM": 9.85},
      {"smiles": "COCCC(=O)N1CCC(Oc2ccc(C(=O)NCCCC3CCCC3)cc2)CC1", "hERG current change (%, negative = inhibition) at 10uM": -37.3},
      {"smiles": "Cc1ccc(C2=NCCn3c2c2ccc(C(F)(F)F)cc2[n+]3[O-])cc1", "hERG current change (%, negative = inhibition) at 10uM": -26.2},
      {"smiles": "CCC(=O)Nc1ccc(S(=O)(=O)Nc2ccc(Cl)nn2)cc1.Cl", "hERG current change (%, negative = inhibition) at 10uM": 11.7},
      {"smiles": "Cc1nc(-c2cccc(S(=O)(=O)N3CCOCC3)c2)cs1", "hERG current change (%, negative = inhibition) at 10uM": -2.11}
    ]}
  ]
}
